Assay outcomes deposited in PubChem by National Center for Advancing Translational Sciences (NCATS).
NPR1 antag: Natriuretic polypeptide receptor (hNpr1) antagonism - Primary qHTS. Atrial natriuretic peptide receptor 1 (Homo sapiens), P16066. HEK293 hNpr1 GloSensor cGMP, ANP-stimulated luminescence. Potency, µM (series often up to 46.3 µM), for inactives: at the highest dose activity change, negative = inhibition, usual class: inhibitors. 76,000 compounds, 1.6% hits. AID 1347048, 2019; calls by dose curve; also: nearly all actives have a fitted effect of over 60% in size
Target sequence (P16066 whole entry, looked up): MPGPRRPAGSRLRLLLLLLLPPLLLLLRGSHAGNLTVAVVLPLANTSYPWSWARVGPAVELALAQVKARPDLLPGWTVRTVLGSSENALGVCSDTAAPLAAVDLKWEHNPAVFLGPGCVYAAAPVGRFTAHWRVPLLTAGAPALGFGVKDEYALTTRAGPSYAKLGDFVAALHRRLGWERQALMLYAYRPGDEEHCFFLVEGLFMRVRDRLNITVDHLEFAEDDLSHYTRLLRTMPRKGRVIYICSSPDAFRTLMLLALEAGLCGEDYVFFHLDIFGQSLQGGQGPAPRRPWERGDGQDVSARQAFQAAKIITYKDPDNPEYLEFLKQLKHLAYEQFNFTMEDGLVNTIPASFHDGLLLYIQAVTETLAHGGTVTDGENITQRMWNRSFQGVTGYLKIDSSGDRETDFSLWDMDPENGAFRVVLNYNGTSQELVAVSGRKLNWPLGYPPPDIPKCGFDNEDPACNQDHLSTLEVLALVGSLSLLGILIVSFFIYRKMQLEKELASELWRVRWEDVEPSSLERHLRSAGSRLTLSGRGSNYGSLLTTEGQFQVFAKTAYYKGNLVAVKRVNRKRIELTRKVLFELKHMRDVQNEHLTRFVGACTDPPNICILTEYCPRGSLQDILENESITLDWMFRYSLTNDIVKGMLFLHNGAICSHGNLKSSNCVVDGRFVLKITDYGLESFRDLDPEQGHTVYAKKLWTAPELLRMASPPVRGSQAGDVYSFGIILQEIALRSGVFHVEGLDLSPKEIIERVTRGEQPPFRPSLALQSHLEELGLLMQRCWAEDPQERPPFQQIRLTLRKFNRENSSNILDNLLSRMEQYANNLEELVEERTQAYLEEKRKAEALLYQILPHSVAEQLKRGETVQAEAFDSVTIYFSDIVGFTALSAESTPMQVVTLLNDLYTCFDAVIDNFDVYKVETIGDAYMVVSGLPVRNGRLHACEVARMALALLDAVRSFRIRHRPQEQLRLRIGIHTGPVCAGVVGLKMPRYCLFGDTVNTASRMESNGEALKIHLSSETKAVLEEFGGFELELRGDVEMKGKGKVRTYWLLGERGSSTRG
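HEK293 cells stably expressing human Npr1 and cGMP GloSensor pGS-40F, loaded 2 h with 2% GloSensor reagent, given compound 30 min at room temperature. Luminescence read before and 20 min after 0.1 nM hNppA.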
Luciferase inh: Firefly luciferase inhibition profiling of diverse chemical library using quantitative high-throughput screening. Luciferin 4-monooxygenase (Photinus pyralis), P08659. purified P. pyralis luciferase, luminescence, biochemical. Potency, µM (top dose mostly 115 µM), actives largely listed as inhibitors. 76,000 compounds, 2.5% hits. AID 1347043, 2019; also: nearly all actives have a fitted effect of over 65% in size
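Cell-free enzyme assay, 10nM P. pyralis luciferase, luciferin and ATP each at 10uM. Inhibition profiled over a 6-point titration, read as luminescence.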
3T3 cytotox: Cytotoxic Profiling in NIH 3T3 Cell Line of Diverse Libraries Using Quantitative High-Throughput Screening | 94,000 compounds, 4.3% hits | NIH 3T3 viability, CellTiter-Glo ATP luminescence, 48-72 h | Potency, µM (highest dose often 96.7 µM), without a hit: top-dose activity change, negative = cytotoxicity, hits mostly inhibitors | AID 1345082, 2018; also: nearly all actives have a fitted effect of over 55% in size
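Luminescent ATP readout (CellTiter-Glo, 10 min RT) after 48 or 72 hr compound exposure of NIH 3T3 cells seeded at 400 cells/well in 1536-well format; quantitative HTS.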
HEK293 tox: Cytotoxic Profiling in HEK 293 Cell Line of Diverse Libraries Using Quantitative High-Throughput Screening. HEK 293 viability, ATP luminescence (CellTiter-Glo), 48-72 h. Potency, µM (doses to about 115 µM), for inactives: at the highest dose activity change, negative = cytotoxicity, actives largely listed as inhibitors. 94,000 compounds, 6.6% hits. AID 1345083, 2018; also: nearly all actives have a fitted effect of over 60% in size
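Cells seeded first (HEK 293, 250 cells/well), then compound added by pintool. Incubation ran 48 or 72 hr at 37 degree Celsius. CellTiter-Glo was added and luminescence imaged after 10 min at room temperature.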
Starred values were filed as active, the others as inactive; i = inactive; ? = inconclusive; · = no result given; [ ] = another dose, or the depositor's remark. Hits are enriched below; roughly 11% of the tested compounds scored in any of these assays. Unless noted, calls follow the shape of the dose curve; as a rule, active = well fitted curve in the direction sought with a large enough effect; inconclusive = small, poorly fitted or top-dose-only effect, or another doubt; inactive = no such curve, though single readings can be large; an effect the other way counts as inactive or inconclusive. % is scaled to controls: 0 for no effect and ±100 for the full control effect; potency is read from the fitted curve at half-maximal effect.

SMILES	NPR1 antag	Luciferase inh	3T3 cytotox	HEK293 tox
CNC(=O)[C@@H]1[C@@H](c2ccccc2)CN2CCN(C(C)=O)C[C@H]12	·	·	?	-7%
COCCC(=O)N1CCC2(CC1)C(=O)Nc1cc(Oc3cccc(N(C)C)c3)c(OC)cc12	-8%	i	?	?
COc1cc2c(cc1CCc1ccccc1)N(C(=O)c1c[nH]c3ccccc13)CC21CCN(C(C)=O)CC1	-19%	i	22µM*	25µM*
Cc1ccsc1C(=O)N1[C@H]2CC[C@@H]1c1cnc(-c3ccccc3)nc1C2	·	·	?	10µM*
Cc1ncc2c(n1)C[C@@H]1CC[C@H]2N1S(=O)(=O)c1ccccc1C	3%	i	-14%	-23%
Cc1nc(-c2ccc(N(C)C)cc2)cc([C@H]2CN3CC[C@H]2C[C@@H]3COC(=O)Nc2ccccc2)n1	-25%	i	4µM*	?
CS(=O)(=O)N1C[C@@H]2C[C@H](C1)c1ccc(NC(=O)c3ccncc3)c(=O)n1C2	11%[70.6 µM]	i	?	i
O=C(Cc1ccccc1)N1CCCN(CCn2nc3n(c2=O)CCCC3)CC1	·	·	-9%	-7%
COc1ccccc1-c1cc([C@H]2CN3CC[C@H]2C[C@@H]3CNS(=O)(=O)c2ccc(NC(C)=O)cc2)nc(C)n1	2%	i	?	-21%
Cc1nc(-c2cccs2)cc([C@H]2CN3CC[C@H]2C[C@@H]3CNC(=O)C2CC2)n1	-5%[70.6 µM]	i	-27%[174 µM]	-18%[172 µM]
Cc1ncc2c(c1CNCC1(O)CNCCOC1)CCNC2 (configuration not stated)	9%	i	i	-1%
COc1ccccc1-c1cc([C@H]2CN3CC[C@H]2C[C@@H]3CNC(=O)CCC(=O)O)nc(C)n1	-1%	i	-10%	-8%
CSCC(=O)Nc1ccc(=O)n2c1[C@@H]1C[C@@H](CN(C(=O)c3ccc(F)cc3)C1)C2	-2%[70.6 µM]	i	-9%[174 µM]	3%[172 µM]
Cn1nc(C2CCCCC2)cc1[C@H]1CN2CC[C@H]1C[C@@H]2CN	1%[70.6 µM]	i	?	100µM*
CC[C@H]1CN2CC[C@H]1C[C@@H]2CNCc1ccc(-c2ccccc2)cc1	-16%[70.6 µM]	i	28µM*	25µM*
COc1cncc(-c2cc3c(cc2OC)C2(CCN(C(C)=O)CC2)C(=O)N3)c1	0%[70.6 µM]	i	32µM*	-15%[172 µM]
Cc1cccc(NC(=O)N2[C@H]3CC[C@@H]2c2cnc(-c4ccccc4)nc2C3)c1	-29%	i	?	40µM*
CC[C@H]1CN2CC[C@H]1C[C@@H]2COC(=O)Nc1ccccc1	1%[70.6 µM]	?	?	?
COc1ccc(-c2cc([C@H]3CN4CC[C@H]3C[C@@H]4CNS(=O)(=O)c3ccc(C)cc3)n(C)n2)cc1OC	1%	i	22µM*	40µM*
C#CCN(C)C[C@H]1CN2CC[C@H]1C[C@@H]2CNS(=O)(=O)c1ccc(C)cc1	-8%[70.6 µM]	i	-18%[174 µM]	-15%[172 µM]
CCN(CC)C[C@H]1CN2CC[C@H]1C[C@@H]2CNC(=O)Nc1cccc(SC)c1	-3%[70.6 µM]	i	40µM*	50µM*
COc1ccc(C(=O)N2CCC3(CC2)c2nccn2-c2ccccc2CN3C)cc1	2%	i	i	-3%
CSc1cccc(NC(=O)NC[C@H]2C[C@@H]3CCN2C[C@@H]3CN2CCC(Cc3ccccc3)CC2)c1	3%	i	25µM*	?
COc1cccc(CC(=O)N2[C@H]3CC[C@@H]2c2cnc(C)nc2C3)c1	0%	i	0%	3%
COc1ccccc1N1CCN(C[C@H]2CN3CC[C@H]2C[C@@H]3CNC(=O)Nc2cccc(SC)c2)CC1	-1%	i	?	?
SMILES	NPR1 antag	Luciferase inh	3T3 cytotox	HEK293 tox
O=c1ccc(-c2ccccc2)c2n1C[C@H]1C[C@@H]2CN(S(=O)(=O)c2cccs2)C1	3%[70.6 µM]	i	?	-25%[172 µM]
COc1ccc(NC(=O)NC[C@H]2C[C@@H]3CCN2C[C@@H]3c2cc(C3CCCC3)nn2C)cc1	-8%	i	?	?
COc1cc2c(cc1-c1cccnc1)NC(=O)C21CCN(C(C)=O)CC1	8%[70.6 µM]	i	?	-13%[172 µM]
COc1cc2c(cc1CCc1ccccc1)N(C(=O)C(C)C)CC21CCN(C(C)=O)CC1	4%[70.6 µM]	i	-98%[138 µM]	89µM*
O=C(NC1CCCCC1)OC[C@H]1C[C@@H]2CCN1C[C@@H]2c1cc(C2CCCC2)nc(-c2ccncc2)n1	?	i	?	?
CC(C)c1ccc(NC(=O)OC[C@H]2C[C@@H]3CCN2C[C@@H]3c2cc(C3CCCC3)nc(-c3ccncc3)n2)cc1	-24%	?	4.5µM*	3.5µM*
CCNC(=O)NC[C@H]1C[C@@H]2CCN1C[C@@H]2c1cc(-c2ccccc2)nc(C)n1	2%[70.6 µM]	i	?	?
Cn1cccc1CN1CCC2(CC1)C(=O)Nc1ccccc12	·	·	-14%[138 µM]	?
Cn1nc(-c2ccccc2)cc1[C@H]1CN2CC[C@H]1C[C@@H]2CNC(=O)Nc1ccccc1	0%[70.6 µM]	i	50µM*	50µM*
CC(C)c1ccc(NC(=O)OC[C@H]2C[C@@H]3CCN2C[C@@H]3c2cc(C3CCCCC3)nn2C)cc1	-19%	i	22µM*	14µM*
COC(=O)N1CCC2(C1)N=C(c1cccnc1)C(=O)N2 (configuration not stated)	0%[70.6 µM]	i	5%[138 µM]	i
Cn1nc(C2CCCC2)cc1[C@H]1CN2CC[C@H]1C[C@@H]2CNS(=O)(=O)c1ccccc1	0%[70.6 µM]	i	112µM*	100µM*
CC(C)CCN1CCC2CC(=O)NCCC2C1 (configuration not stated)	·	·	i	i
CC[C@H]1CN2CC[C@H]1C[C@@H]2CN(Cc1ccc(SC)cc1)Cc1ccc(SC)cc1	-14%[70.6 µM]	i	10µM*	7.1µM*
COc1cc2c(cc1OCc1ccncc1)NC(=O)C21CCN(Cc2cccc(O)c2)CC1	-20%	i	?	?
CCC(CC)c1cc([C@H]2CN3CC[C@H]2C[C@@H]3CNC(=O)CSCC(=O)O)nc(-c2ccncc2)n1	1%	i	?	?
CCCNC(=O)OC[C@H]1C[C@@H]2CCN1C[C@@H]2c1cc(-c2ccccc2OC)nc(C)n1	5%[70.6 µM]	i	63µM*	?
COc1cc2c(cc1OC1CCCC1)NC(=O)C21CCN(c2ccnc(C)n2)CC1	-10%[70.6 µM]	i	79µM*	?
Cc1nc(-c2ccc(N(C)C)cc2)cc([C@H]2CN3CC[C@H]2C[C@@H]3COC(=O)Nc2ccc(C(C)C)cc2)n1	?	?	3.5µM*	3.5µM*
CN1CCN(C(=O)Cc2c[nH]c3ncc(-c4ccc(Cl)cc4)cc23)CC1	-15%[70.6 µM]	22µM*	28µM*	100µM*
Cn1nc(C2CCCCC2)cc1[C@H]1CN2CC[C@H]1C[C@@H]2CNC(=O)COc1ccccc1	0%	i	?	45µM*
